The text below walks through data of PubChem BioAssay.

Structures are written as SMILES. Active and inactive are the calls of the source.

Assay [1] in a line: small molecules captured by biotinylated probe aFSTL3 – biochemical, small-molecule microarray, fluorescence 635/667, stem cell growth factor project, primary screen (AID 1064).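 Also: measures binding of the biotinylated anti-FSTL3 antibody to printed compounds.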 Particulars: higher = more signal.
A short description of assay [2]: binders from COS7 lysate, DM2A8 probe, primary screen, torsin A project, cell lysate, small-molecule microarray, fluorescence 635/667 (AID 1065). To be noted: higher = more signal, COS7 lysate expressing mutant human TOR1A.
The nature of assay [3]: small molecules captured by biotinylated probe aFGF2 – biochemical, small-molecule microarray, fluorescence 635/667, stem cell growth factor project, primary screen (AID 1067).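 Also: measures binding of biotinylated aFGF2 protein to printed compounds on slides; z-score merges feature fluorescence and signal-to-noise across triplicate slides.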 To be noted: higher = more signal.
Assay [4] in a line: small molecules captured by biotinylated probe aFGF10 – biochemical, small-molecule microarray, fluorescence 635/667, stem cell growth factor project, primary screen (AID 1071).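 Also: score merges 667 nm spot intensity and signal to noise from triplicate slides.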 To be noted: higher = more signal.
In assay [5] the target is Neurogenic locus notch homolog protein 2 (Homo sapiens) (UniProt Q04721). The assay can be described thus: small molecules binding Notch2 protein – biochemical, small-molecule microarray, 635 nm fluorescence, stem cell growth factors, primary screen (AID 1073). Particulars: higher = more signal.
Chain of Neurogenic locus notch homolog protein 2 (Homo sapiens) (Q04721 whole entry, looked up, canonical isoform): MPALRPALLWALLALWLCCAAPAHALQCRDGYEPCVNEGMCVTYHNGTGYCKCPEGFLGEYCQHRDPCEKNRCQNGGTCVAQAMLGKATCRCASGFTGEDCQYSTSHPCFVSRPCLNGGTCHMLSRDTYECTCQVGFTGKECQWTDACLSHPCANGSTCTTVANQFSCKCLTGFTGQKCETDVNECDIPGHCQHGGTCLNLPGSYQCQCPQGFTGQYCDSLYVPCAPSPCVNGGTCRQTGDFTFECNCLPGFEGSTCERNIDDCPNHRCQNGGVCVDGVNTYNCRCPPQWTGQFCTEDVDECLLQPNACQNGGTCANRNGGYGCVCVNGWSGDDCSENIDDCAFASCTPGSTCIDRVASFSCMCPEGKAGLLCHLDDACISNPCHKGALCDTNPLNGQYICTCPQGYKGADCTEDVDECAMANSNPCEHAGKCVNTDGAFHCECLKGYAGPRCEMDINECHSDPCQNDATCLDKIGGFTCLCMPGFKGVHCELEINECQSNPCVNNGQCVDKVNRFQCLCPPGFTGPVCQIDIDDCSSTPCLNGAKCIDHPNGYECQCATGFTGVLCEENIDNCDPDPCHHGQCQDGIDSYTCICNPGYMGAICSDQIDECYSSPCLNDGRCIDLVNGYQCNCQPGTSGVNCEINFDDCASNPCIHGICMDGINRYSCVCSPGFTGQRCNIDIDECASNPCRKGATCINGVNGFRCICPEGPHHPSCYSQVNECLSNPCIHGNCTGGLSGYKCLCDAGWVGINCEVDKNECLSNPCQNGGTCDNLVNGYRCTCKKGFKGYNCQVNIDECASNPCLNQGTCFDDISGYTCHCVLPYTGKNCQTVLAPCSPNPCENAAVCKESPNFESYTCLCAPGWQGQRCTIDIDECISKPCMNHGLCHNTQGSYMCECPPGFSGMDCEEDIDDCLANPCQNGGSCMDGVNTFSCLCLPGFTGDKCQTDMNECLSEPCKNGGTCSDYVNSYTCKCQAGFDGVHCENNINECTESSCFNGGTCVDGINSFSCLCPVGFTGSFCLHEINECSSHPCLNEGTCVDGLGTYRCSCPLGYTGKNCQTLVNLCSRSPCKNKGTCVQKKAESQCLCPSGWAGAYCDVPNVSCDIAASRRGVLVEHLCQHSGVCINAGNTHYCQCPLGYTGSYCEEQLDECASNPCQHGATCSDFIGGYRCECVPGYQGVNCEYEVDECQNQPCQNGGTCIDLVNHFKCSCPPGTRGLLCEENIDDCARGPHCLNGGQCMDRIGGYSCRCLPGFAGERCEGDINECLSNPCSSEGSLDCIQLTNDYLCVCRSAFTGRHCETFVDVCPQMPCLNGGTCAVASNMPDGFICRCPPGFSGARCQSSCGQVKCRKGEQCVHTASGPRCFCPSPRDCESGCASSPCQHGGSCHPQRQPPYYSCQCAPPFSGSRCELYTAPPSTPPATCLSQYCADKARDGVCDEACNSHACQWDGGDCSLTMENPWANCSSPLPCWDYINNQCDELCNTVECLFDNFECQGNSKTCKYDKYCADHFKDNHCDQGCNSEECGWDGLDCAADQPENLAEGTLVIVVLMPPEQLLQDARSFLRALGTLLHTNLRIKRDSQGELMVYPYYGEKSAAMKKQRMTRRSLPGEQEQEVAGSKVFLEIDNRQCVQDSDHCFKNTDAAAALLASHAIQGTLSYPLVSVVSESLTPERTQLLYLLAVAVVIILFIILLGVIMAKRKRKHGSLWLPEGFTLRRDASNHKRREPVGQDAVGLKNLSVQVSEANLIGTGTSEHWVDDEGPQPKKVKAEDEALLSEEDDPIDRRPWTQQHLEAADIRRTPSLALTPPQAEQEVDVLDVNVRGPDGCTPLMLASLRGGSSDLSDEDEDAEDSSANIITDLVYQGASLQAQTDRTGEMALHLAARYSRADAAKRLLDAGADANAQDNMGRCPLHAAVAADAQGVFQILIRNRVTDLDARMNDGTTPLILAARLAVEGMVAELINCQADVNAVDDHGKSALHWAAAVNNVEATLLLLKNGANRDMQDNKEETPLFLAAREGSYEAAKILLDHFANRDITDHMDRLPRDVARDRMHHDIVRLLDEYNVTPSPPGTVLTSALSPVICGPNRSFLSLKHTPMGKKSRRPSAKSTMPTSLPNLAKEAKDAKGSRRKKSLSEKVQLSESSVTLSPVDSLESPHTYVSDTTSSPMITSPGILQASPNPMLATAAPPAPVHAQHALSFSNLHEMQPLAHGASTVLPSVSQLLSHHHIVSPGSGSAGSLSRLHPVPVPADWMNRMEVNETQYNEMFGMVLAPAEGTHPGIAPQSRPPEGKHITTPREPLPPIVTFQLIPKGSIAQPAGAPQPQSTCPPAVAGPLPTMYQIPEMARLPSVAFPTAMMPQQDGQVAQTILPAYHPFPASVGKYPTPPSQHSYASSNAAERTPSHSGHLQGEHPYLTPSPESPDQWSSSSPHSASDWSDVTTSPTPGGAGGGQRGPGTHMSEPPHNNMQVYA
Assay [6] concerns the target Pro-neuregulin-1, membrane-bound isoform (Homo sapiens) (UniProt Q02297). The assay can be described thus: small molecules binding neuregulin-1 protein – biochemical, small-molecule microarray, fluorescence 635/667, psychiatric disease protein project, primary screen (AID 1075).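 Also: score combines 667 nm spot fluorescence with signal to noise.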 To be noted: NRG1 binding, 635 nm fluorescence, higher = more signal.
The test system of assay [7] is Neuregulin-1 EGF-like domain. The assay can be described thus: small molecules binding NRG1 EGF domain – biochemical, small-molecule microarray, 635 nm fluorescence, primary screen (AID 1081).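 Also: binding of the protein to compounds printed on small-molecule microarray slides.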 To be noted: higher = more signal.
Assay [8] in a line: FRG1 expression reporter modulators in myotubes – cell-based, C2C12 myotubes, firefly/Renilla luciferase, luminescence, FRG1 inhibition for FSHD, primary screen (AID 1084). To be noted: FRG1 promoter luciferase, higher = more signal, called active from +8 up or from −8 down.
Assay [9] in a line: small molecules captured by biotinylated probe aFST – biochemical, small-molecule microarray, fluorescence 635/667, stem cell growth factor project, primary screen (AID 1086).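 Also: score merges 667 nm fluorescence with signal-to-noise of each printed compound spot.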 Particulars: higher = more signal.
A short description of assay [10]: binders of probe aHhip on microarray, primary screen, stem cell growth factor project, biochemical, small-molecule microarray, fluorescence 635/667 (AID 1087).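 Also: score merges spot fluorescence at 667nm with spot signal to noise ratio.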 To be noted: higher = more signal.
In assay [11] the test system is PRMT1 (protein arginine N-methyltransferase 1). The assay is described as follows: small molecules binding arginine methyltransferase PRMT1 – biochemical, small-molecule microarray, 635 nm fluorescence, primary screen (AID 1088).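 Also: binding of Prmt1 protein to compounds spotted on small-molecule microarray slides.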 Particulars: higher = more signal.
A short description of assay [12]: growth effects on S. cerevisiae YJM789 – YJM789 clinical isolate, OD600, 24 h, basal, primary screen (AID 1089).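 Also: growth of clinical yeast isolate S. cerevisiae YJM 789 seeded 1000 cells per well; test concentration not given here.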 To be noted: higher = more signal, called active from +8 up or from −8 down.
A short description of assay [13]: S. pombe growth modifiers, basal conditions – strain 972, OD600, 24 h, no modulator, primary screen (AID 1090).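 Also: basal condition with compound alone and no growth modifier present; test concentration not given here.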 To be noted: S. pombe 972 growth, higher = more signal, called active from +8 up or from −8 down.
The nature of assay [14]: budding yeast growth modifiers under rapamycin – strain BY4716, OD600, 96 h, primary screen (AID 1091). Also: test concentration not given here. Particulars: S. cerevisiae BY4716 + rapamycin, higher = more signal, called active from +8 up or from −8 down.
Assay [15] concerns the target Torsin-1A-interacting protein 2 (Homo sapiens) (UniProt Q8NFQ8). The assay is described as follows: small molecules binding lysate-expressed LULL1 – cell lysate, human LULL1 lysate, 635/667 nm fluorescence, primary screen (AID 1092).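 Also: probe is lysate of COS7 cells overexpressing human LULL1; score merges per-feature 667 nm fluorescence with signal-to-noise.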 To be noted: small-molecule microarray, hLULL1 lysate binding, 635 nm fluorescence; higher = more signal.
Assay [16] can be described thus: optical density change of DRC41 E. coli – strain DRC41, OD650, 24 h, E. coli filamentation project, primary screen (AID 1093).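 Also: MC1000 strain lacking acrAB efflux and sulA so SOS filamentation is blocked; test concentration not given here.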 Particulars: E. coli DRC41 growth, higher = more signal, called active from +8 up or from −8 down.
Assay [17] can be described thus: probe aLefty2 binding to arrayed compounds – biochemical, biotinylated probe, 635/667 nm fluorescence, primary screen (AID 1094).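 Also: score merges spot fluorescence near 667 nm with spot signal-to-noise ratio.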 Particulars: small-molecule microarray, higher = more signal.
The test system of assay [18] is Noggin (protein binding on small-molecule microarray). The assay is described as follows: small molecules binding Noggin protein – biochemical, 635/667 nm fluorescence, primary screen (AID 1095).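 Also: score merges 667 nm feature fluorescence with signal to noise over triplicate slides.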 To be noted: 635 nm fluorescence, higher = more signal.
Assay [19] concerns the target Neurogenic locus notch homolog protein 3 (Homo sapiens) (UniProt Q9UM47). The assay can be described thus: small molecules binding NOTCH3 protein – biochemical, 635/667 nm fluorescence, primary screen (AID 1096). Particulars: small-molecule microarray, 635 nm fluorescence, higher = more signal.
Assay [20] is described as follows: probe aEGFR binding to arrayed compounds – biochemical, biotinylated probe, 635/667 nm fluorescence, primary screen (AID 1097).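 Also: probe is a biotinylated anti-EGFR antibody binding compounds printed on slides; score combines fluorescence near 667 nm and signal to noise of each spot.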 Particulars: small-molecule microarray, higher = more signal.

Chain of Torsin-1A-interacting protein 2 (Homo sapiens) (Q8NFQ8 whole entry, looked up): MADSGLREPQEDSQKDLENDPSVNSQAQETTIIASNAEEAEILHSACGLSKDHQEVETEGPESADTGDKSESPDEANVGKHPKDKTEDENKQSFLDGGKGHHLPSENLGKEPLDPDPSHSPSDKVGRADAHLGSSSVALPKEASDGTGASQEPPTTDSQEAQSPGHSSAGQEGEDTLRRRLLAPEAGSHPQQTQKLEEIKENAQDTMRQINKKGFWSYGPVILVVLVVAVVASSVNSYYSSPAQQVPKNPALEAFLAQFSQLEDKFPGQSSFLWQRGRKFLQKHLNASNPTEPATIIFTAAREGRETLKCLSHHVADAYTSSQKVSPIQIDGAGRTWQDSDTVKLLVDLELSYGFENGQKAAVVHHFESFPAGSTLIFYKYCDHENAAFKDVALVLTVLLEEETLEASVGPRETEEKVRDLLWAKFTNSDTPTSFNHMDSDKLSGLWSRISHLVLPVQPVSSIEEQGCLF
Chain of Pro-neuregulin-1, membrane-bound isoform (Homo sapiens) (Q02297 whole entry, looked up, the tested form may be a part, canonical isoform): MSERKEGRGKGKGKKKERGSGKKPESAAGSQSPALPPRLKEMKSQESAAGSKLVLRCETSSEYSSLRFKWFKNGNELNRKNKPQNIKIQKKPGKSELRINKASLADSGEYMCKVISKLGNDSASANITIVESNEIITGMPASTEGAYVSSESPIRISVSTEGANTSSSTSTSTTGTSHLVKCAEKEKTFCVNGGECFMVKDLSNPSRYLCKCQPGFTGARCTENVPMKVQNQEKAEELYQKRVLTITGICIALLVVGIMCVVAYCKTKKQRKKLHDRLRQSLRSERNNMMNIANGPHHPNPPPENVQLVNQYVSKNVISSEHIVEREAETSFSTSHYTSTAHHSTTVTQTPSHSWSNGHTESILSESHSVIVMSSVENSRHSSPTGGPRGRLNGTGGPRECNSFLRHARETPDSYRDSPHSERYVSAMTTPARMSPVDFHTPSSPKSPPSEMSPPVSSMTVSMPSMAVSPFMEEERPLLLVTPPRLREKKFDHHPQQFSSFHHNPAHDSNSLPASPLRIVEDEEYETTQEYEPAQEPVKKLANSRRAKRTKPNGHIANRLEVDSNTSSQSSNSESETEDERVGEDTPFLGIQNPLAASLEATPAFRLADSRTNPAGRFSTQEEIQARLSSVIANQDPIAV

For the molecule `COc1ccc([Si](C)(C)[C@H]2[C@H](CC(=O)N(CCO)Cc3ccccc3)O[C@@]3(C(=O)N(Cc4cccc(N5CCCCC5=O)c4)c4ccccc43)[C@@H]2C)cc1`, the composite z-score was -0.4 in assay [1]; 1.12 in assay [2]; -0.0557 in [3]; 0.141 in assay [4]; 0.262 in [5]; 0.535 in [6]. For the same molecule, the composite z-score in [7] is 0.907; in assay [9] it was 0.0417; in assay [10], -0.166; in assay [11], 1.45; in assay [15], 0.876; in assay [17], -0.0719. Moreover, the composite z-score in assay [18] was 0.659; in assay [19], 0.604; in assay [20] it was -0.045. In addition, the z-score in assay [8] is -2.71 (inactive); in assay [12] it was -1.68 (inactive); in [13] it was -0.0671 (inactive); in [14], 2.14 (inactive); in assay [16], 1.27 (inactive).
Consider `[N-]=[N+]=Nc1ccccc1C[C@@]1(C(=O)NCC(O)CO)N=C(c2ccc(OCCCO)cc2)O[C@@H]1c1ccccc1N=[N+]=[N-]` (stereo not given in full), for which the composite z-score in [1] was -0.175; in assay [2] it was 0.045; in assay [3], 0.285; in [4], 0.311; in [5] it was 0.194; in assay [6] it was 1.62. The composite z-score in assay [7] is 0.848; in [9] it was 0.941; in assay [10] it was -0.134; in [11], 0.9; in assay [15], 3.37; in [17], 0.285. Also, the composite z-score in assay [18] stood at 0.0196; in assay [19], 0.298; in assay [20], 0.0001. The z-score in assay [8] was -0.858 (inactive); in [12] it was -0.961 (inactive); in [13], 0.0801 (inactive); in assay [14], 0.23 (inactive); in [16], 0.616 (inactive).
On to `COc1cccc(C)c1NC(=O)O[C@H]1[C@H](OC(=O)Nc2ccc3c(c2)OCO3)[C@H](OC(=O)Nc2ccc3c(c2)OCO3)[C@@H](OC)O[C@@H]1CO`, for which the composite z-score in assay [1] was found to be 0.394; in [2] it was 0.439; in assay [3], 0.06; in [4], 0.867; in assay [5], 1.25; in assay [6] it was 1.13. Besides, the composite z-score in assay [7] turned out to be 1.35; in assay [9] it was 1.05; in assay [10], 0.12; in assay [11] it was 1.55; in assay [15], 3.19; in assay [17] it was 0.107. The composite z-score in assay [18] was 0.701; in [19] it was 1.04; in assay [20], -0.0192. For the same molecule, the z-score in assay [8] was 3.61 (inactive); in assay [12] it was 1.5 (inactive); in assay [13] it was 0.718 (inactive); in assay [14] it was 4.29 (inactive); in [16], 0.358 (inactive).
Consider `COCCCNC(=O)[C@]1(Cc2ccccc2N=[N+]=[N-])N=C(c2ccc(OCCCO)cc2)O[C@@H]1c1ccccc1`, for which the composite z-score in assay [1] was 0.522; in assay [2], 1; in [3], 0.286; in assay [4] it was 0.232; in assay [5], 1.4; in [6], 1.73. Further, the composite z-score came to 1.27 in [7]; 1.14 in [9]; 0.547 in [10]; 1.46 in assay [11]; 3.23 in assay [15]; 0.692 in [17]. The composite z-score in [18] was -0.0042; in assay [19], 0.901; in assay [20], 0.377. Also, the z-score was -2.74 (inactive) in [8]; -1.51 (inactive) in [12]; -0.982 (inactive) in assay [13]; 2.48 (inactive) in assay [14]; 1.1 (inactive) in assay [16].
`C[C@]12C(=O)N(CCO)[C@@H]3C(=O)N(c4ccc(Cl)cc4)CC=CC31O[C@@H]1/C=C\CCCOC(=O)C12` (stereo not given in full): the composite z-score in [1] was 0.721; in assay [2] it was -0.581; in [3] it was -0.0985; in assay [4] it was -0.986; in [5] it was -0.759; in assay [6] it was 1.12. Further, the composite z-score in assay [7] was 0.0495; in assay [9], -0.599; in assay [10] it was -0.132; in assay [11], -0.0919; in assay [15], -0.236; in assay [17], 0.034. The figures for the composite z-score in [18], in assay [19] and in assay [20] were -0.464, 0.0111 and -0.216, respectively. Moreover, the z-score in [8] was 0.868 (inactive); in assay [12], -0.174 (inactive); in assay [13], -0.13 (inactive); in assay [14], 0.169 (inactive); in assay [16], 0.125 (inactive).
